The text below walks through data of PubChem BioAssay (NCI).

Some test systems named below: NCI-H23 lung; NCI-H226 lung; NCI-H322M lung; HOP-62 NSCLC; NCI-H460 lung; HOP-92 NSCLC; NCI-H522 lung; A549/ATCC NSCLC; 786-0 renal; DU-145 prostate; K-562 leukemia; MALME-3M melanoma; MDA-MB-231 breast; RXF 393 renal; SF-268 CNS; SF-295 CNS; SF-539 CNS; UACC-257 melanoma; M14 melanoma.
What all share (assay): NCI-60 one-dose screen, 48 h (100 = growth as untreated, 0 = no growth, -100 = all killed)
What all share (settings): 10 µM unless noted

Compounds without any hit were thinned out: in the full panel of roughly 83,000, 20% have a hit.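 Results are percent growth after 48 hours of single-concentration exposure. 100 means growth as in untreated cells, lower positive values show inhibition; negative values down to -100 show cell death.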 A number with no mark means an inactive call. Active and inactive are the calls of the source. Rule for the calls: active = growth percent below 10; inactive = the rest.

As for `CCNCCNc1cc(-c2ccc(C(=O)OC)cc2)c(C#N)c2nc3ccccc3n12`, the growth with NCI-H23 lung was 66.6%; with NCI-H226 lung it was 87.8%; with NCI-H322M lung, 43.7%; with HOP-62 NSCLC, 68.4%; in the test on NCI-H460 lung it was 4.26% (active); in the test with HOP-92 NSCLC, 71%. For the same molecule, the growth in the test on NCI-H522 lung is 32.3%; in the test on A549/ATCC NSCLC, 11.9%; in the test with 786-0 renal, 44.2%; in the test on DU-145 prostate, 38.1%; in the test on K-562 leukemia it was 2.65% (active); in the test on MALME-3M melanoma it was 88.5%. In addition, the growth with MDA-MB-231 breast was 0.164% (active); with RXF 393 renal it was 16%; with SF-268 CNS, 30.8%; in the test with SF-295 CNS, -62.1% (active); in the test on SF-539 CNS it was -80.1% (active); with UACC-257 melanoma, 53.1%. In addition, the growth in the test on M14 melanoma is 31.5%.

`C[C@@H]1CC[C@@H]2[C@@H]1[C@H](OC(=O)c1ccc3ccccc3c1)[C@]1(C3CCCCC3)C[C@@H](OC(=O)CO)[C@@]2(C)O1`: the growth in the test with NCI-H23 lung was 65.1%; in the test with NCI-H226 lung, 51.8%; in the test on NCI-H322M lung, 81.5%; in the test with HOP-62 NSCLC, 68%; in the test with NCI-H460 lung, 49.9%; with HOP-92 NSCLC it was 34.9%. In addition, the growth in the test on NCI-H522 lung is 49.4%; with A549/ATCC NSCLC it was 48.8%; in the test with 786-0 renal it was -7.27% (active); in the test on DU-145 prostate it was 72.1%; in the test with K-562 leukemia, 39.6%; in the test on MALME-3M melanoma it was 99.9%. The growth in the test with MDA-MB-231 breast was 63.1%; in the test on RXF 393 renal, 8.34% (active); in the test with SF-268 CNS it was 31.4%; in the test with SF-295 CNS, 68.2%; in the test with SF-539 CNS, 90.2%; in the test on UACC-257 melanoma, 63.3%. Besides, in the test on M14 melanoma, the growth is 61.4%.

As for `N#C/C(=C\c1ccc(Br)cc1)n1nnc2ccccc21`, the growth in the test on NCI-H23 lung was 13.5%; in the test on NCI-H226 lung, -23.9% (active); with NCI-H322M lung, -12.2% (active); in the test with HOP-62 NSCLC, 17.9%; in the test on NCI-H460 lung, -23.2% (active); with HOP-92 NSCLC, -15% (active). The growth in the test with NCI-H522 lung is -6.64% (active); in the test with A549/ATCC NSCLC, 18.1%; with 786-0 renal, 5.88% (active); in the test with DU-145 prostate, 14.5%; with K-562 leukemia, 14.5%; with MALME-3M melanoma, 24.1%. Moreover, the growth was 0.304% (active) in the test on MDA-MB-231 breast; -15.4% (active) in the test on RXF 393 renal; 23.9% with SF-268 CNS; 16.1% with SF-295 CNS; -3.55% (active) in the test on SF-539 CNS; 13.4% in the test on UACC-257 melanoma. Besides, the growth in the test on M14 melanoma is 10.7%.

`NC(N)=N/N=C/CO`: the growth in the test on NCI-H23 lung was 103%; with NCI-H226 lung, 99%; with NCI-H322M lung, 99.7%; with HOP-62 NSCLC, 105%; in the test with NCI-H460 lung it was 104%; in the test on HOP-92 NSCLC, 108%. Also, the growth in the test with NCI-H522 lung was 106%; with A549/ATCC NSCLC it was 97.9%; in the test on 786-0 renal it was 99.9%; with DU-145 prostate, 101%; in the test on K-562 leukemia, 99.2%; with MALME-3M melanoma it was 111%. Also, the growth in the test on MDA-MB-231 breast is 111%; with RXF 393 renal, 109%; in the test on SF-268 CNS it was 105%; in the test on SF-295 CNS, 103%; with SF-539 CNS it was 97.5%; in the test on UACC-257 melanoma it was 95.9%. For the same molecule, the growth in the test with M14 melanoma is 99%.

Take `c1ccc(-c2oc3ccccc3c2-c2ccccc2)cc1`: the growth with NCI-H23 lung is 90.2%; in the test with NCI-H226 lung, 88.3%; in the test on NCI-H322M lung it was 95.8%; with HOP-62 NSCLC it was 105%; in the test with NCI-H460 lung, 99.8%; in the test on HOP-92 NSCLC it was 89.5%. Moreover, the growth in the test with NCI-H522 lung is 83%; in the test with A549/ATCC NSCLC it was 97.2%; in the test with 786-0 renal, 98.8%; in the test with DU-145 prostate, 115%; with K-562 leukemia, 67.7%; in the test on MALME-3M melanoma it was 110%. The growth in the test on MDA-MB-231 breast was 100%; in the test on RXF 393 renal, 99.1%; in the test with SF-268 CNS, 109%; in the test with SF-295 CNS, 104%; in the test with SF-539 CNS, 98.5%; in the test with UACC-257 melanoma, 111%. The growth in the test with M14 melanoma was 102%.

In the case of `N=C(N)c1ccc(-c2ccc(-c3ccc(Cl)cc3Cl)o2)nc1`, the growth is 78% in the test with NCI-H23 lung; 96.9% in the test with NCI-H226 lung; 30.7% in the test on NCI-H322M lung; 29.1% in the test with HOP-62 NSCLC; -63.2% (active) with NCI-H460 lung; 77.4% in the test with HOP-92 NSCLC. Besides, the growth was 30% in the test on NCI-H522 lung; 6.38% (active) in the test on A549/ATCC NSCLC; -22% (active) in the test with 786-0 renal; 24.1% in the test with DU-145 prostate; 1.13% (active) with K-562 leukemia; 90% in the test on MALME-3M melanoma. The growth was -38% (active) in the test with MDA-MB-231 breast; 64.4% with RXF 393 renal; 80.1% in the test with SF-268 CNS; -62.8% (active) in the test on SF-295 CNS; 42.6% in the test with SF-539 CNS; 91.4% in the test on UACC-257 melanoma. For the same molecule, in the test with M14 melanoma, the growth was 70.2%.

Consider `CCOc1cc(C2C(Cl)C(=O)N2n2cnnc2)ccc1O` (centres undefined), for which the growth in the test on NCI-H23 lung was 97.2%; in the test with NCI-H226 lung, 106%; in the test on NCI-H322M lung it was 97%; in the test with HOP-62 NSCLC, 74%; in the test on NCI-H460 lung, 104%; with HOP-92 NSCLC it was 91.9%. Moreover, the growth with NCI-H522 lung was 86.2%; with A549/ATCC NSCLC it was 90.5%; in the test with 786-0 renal, 92.7%; in the test with DU-145 prostate it was 110%; in the test with K-562 leukemia, 104%; with MALME-3M melanoma, 99.5%. Besides, the growth is 106% in the test with MDA-MB-231 breast; 93.4% with RXF 393 renal; 92.4% in the test on SF-268 CNS; 105% with SF-295 CNS; 101% in the test with SF-539 CNS; 88.9% in the test with UACC-257 melanoma. In addition, the growth in the test with M14 melanoma was 95.4%.

In the case of `COc1ccccc1NC(=O)Nc1ccc(-c2nc3ccccc3o2)cc1`, the growth with NCI-H23 lung was 99.4%; with NCI-H226 lung it was 99%; in the test with NCI-H322M lung, 88.7%; in the test with HOP-62 NSCLC, 95.8%; in the test on NCI-H460 lung, 101%; in the test with HOP-92 NSCLC, 111%. Also, the growth in the test with NCI-H522 lung is 112%; in the test with A549/ATCC NSCLC, 82.2%; with 786-0 renal, 89.2%; in the test on DU-145 prostate, 101%; in the test with K-562 leukemia it was 83.4%; in the test with MALME-3M melanoma, 95.3%. The growth in the test on MDA-MB-231 breast is 98.5%; with RXF 393 renal it was 108%; in the test on SF-268 CNS, 104%; in the test on SF-295 CNS, 96.8%; in the test on SF-539 CNS it was 96.7%; in the test on UACC-257 melanoma, 101%. In addition, the growth with M14 melanoma was 102%.

In the case of `O=C(NCCOCCOCCOCCNC(=O)c1cc2c(o1)C(=O)c1ccccc1C2=O)NC12CC3CC(CC(C3)C1)C2`, the growth in the test on NCI-H23 lung is -45.7% (active); in the test on NCI-H226 lung it was -80.4% (active); with NCI-H322M lung, -59.5% (active); in the test on HOP-62 NSCLC it was -58% (active); in the test on NCI-H460 lung it was -71% (active); in the test on HOP-92 NSCLC, 43.5%. The growth was -27.7% (active) in the test on NCI-H522 lung; -47.6% (active) in the test on A549/ATCC NSCLC; 3.51% (active) in the test with 786-0 renal; -96% (active) in the test on DU-145 prostate; 7.09% (active) in the test with K-562 leukemia; -94.5% (active) with MALME-3M melanoma. Also, the growth was 18.5% in the test on MDA-MB-231 breast; -52.9% (active) in the test with RXF 393 renal; -5.16% (active) in the test with SF-268 CNS; -91.9% (active) in the test with SF-295 CNS; -63.5% (active) with SF-539 CNS; -77% (active) with UACC-257 melanoma. For the same molecule, in the test with M14 melanoma, the growth was -40.2% (active).

Turning to `CCN(CC)S(=O)(=O)c1ccc(O)c(NC(=O)c2[nH]c(C)c(C(C)=O)c2CCc2ccc(Cl)cc2)c1`, the growth in the test with NCI-H23 lung is 19.6%; in the test with NCI-H226 lung it was 62.5%; in the test with NCI-H322M lung, 54.7%; in the test with HOP-62 NSCLC it was 48.9%; with NCI-H460 lung it was 50.2%; in the test with HOP-92 NSCLC it was 38.2%. For the same molecule, the growth was 11.9% in the test on NCI-H522 lung; 37.2% with A549/ATCC NSCLC; 73.4% in the test with 786-0 renal; 68.4% with DU-145 prostate; 29.8% in the test on K-562 leukemia; 53% in the test on MALME-3M melanoma. Besides, the growth with MDA-MB-231 breast was 50.6%; in the test with RXF 393 renal it was 91.2%; with SF-268 CNS, 55.4%; in the test with SF-295 CNS it was 59.3%; in the test on SF-539 CNS, 64.5%; in the test with UACC-257 melanoma it was 38.3%. Besides, the growth in the test on M14 melanoma is 56.8%.

As to `CCN(CC)CC(O)CNc1c2ccc(Cl)cc2nc2ccc(OC)cc12` (centres undefined), the growth in the test on NCI-H23 lung is -39.1% (active); in the test with NCI-H226 lung, 46.7%; in the test with NCI-H322M lung, -27.1% (active); with HOP-62 NSCLC, -47.1% (active); in the test with NCI-H460 lung, 0.742% (active); in the test on HOP-92 NSCLC it was -13.9% (active). In addition, the growth in the test with NCI-H522 lung is -65.7% (active); in the test on A549/ATCC NSCLC it was -72.9% (active); with 786-0 renal it was -16.1% (active); in the test on DU-145 prostate it was -26.4% (active); in the test with K-562 leukemia, -10.3% (active); in the test with MALME-3M melanoma it was -98.4% (active). The growth in the test with MDA-MB-231 breast is -33.4% (active); in the test with RXF 393 renal, -80.8% (active); in the test on SF-268 CNS, 14.8%; with SF-295 CNS, 10.8%; in the test with SF-539 CNS, -61.3% (active); in the test on UACC-257 melanoma, -87% (active). Moreover, the growth in the test with M14 melanoma is -94.2% (active).
